Our source for the inhibition values is ChEMBL document CHEMBL1961873, “Compounds: GSK PKIS; Assays: Nanosyn kinase panel” (2012).

One may read the inhibition as the relative decrease from the control value, in per cent.

Assay [1] has as its target T1, Serine/threonine-protein kinase D2 (Homo sapiens) (UniProt Q9BZL6).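 Note: mean value of PRKD2 inhibition, from the GSK PKIS screening panel.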
T1 sequence (whole entry): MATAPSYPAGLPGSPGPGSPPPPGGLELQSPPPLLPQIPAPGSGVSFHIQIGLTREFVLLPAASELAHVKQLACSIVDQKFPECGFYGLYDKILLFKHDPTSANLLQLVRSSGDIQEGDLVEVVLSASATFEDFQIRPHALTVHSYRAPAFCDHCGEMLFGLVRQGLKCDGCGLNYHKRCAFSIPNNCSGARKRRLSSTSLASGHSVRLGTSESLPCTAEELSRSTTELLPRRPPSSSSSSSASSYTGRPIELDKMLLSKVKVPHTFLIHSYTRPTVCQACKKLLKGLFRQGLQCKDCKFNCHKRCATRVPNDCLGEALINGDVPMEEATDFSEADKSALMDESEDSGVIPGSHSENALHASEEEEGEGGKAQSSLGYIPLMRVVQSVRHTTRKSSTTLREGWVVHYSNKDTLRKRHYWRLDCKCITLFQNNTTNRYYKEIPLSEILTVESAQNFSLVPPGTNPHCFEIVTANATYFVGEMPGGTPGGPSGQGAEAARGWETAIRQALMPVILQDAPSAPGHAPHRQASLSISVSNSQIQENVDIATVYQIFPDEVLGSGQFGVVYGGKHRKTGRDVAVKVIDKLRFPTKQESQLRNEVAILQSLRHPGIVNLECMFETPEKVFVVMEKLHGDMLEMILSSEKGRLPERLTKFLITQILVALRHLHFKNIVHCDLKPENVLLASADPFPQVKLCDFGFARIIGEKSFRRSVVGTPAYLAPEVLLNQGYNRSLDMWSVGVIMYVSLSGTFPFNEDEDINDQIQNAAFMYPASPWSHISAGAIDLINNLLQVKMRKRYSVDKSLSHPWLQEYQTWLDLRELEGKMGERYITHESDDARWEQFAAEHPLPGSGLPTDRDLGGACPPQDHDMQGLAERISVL
The conditions noted are these: at 1 µM.

The target of assay [2] is T2, Serine/threonine-protein kinase D3 (Homo sapiens) (UniProt O94806).
T2 sequence (whole entry): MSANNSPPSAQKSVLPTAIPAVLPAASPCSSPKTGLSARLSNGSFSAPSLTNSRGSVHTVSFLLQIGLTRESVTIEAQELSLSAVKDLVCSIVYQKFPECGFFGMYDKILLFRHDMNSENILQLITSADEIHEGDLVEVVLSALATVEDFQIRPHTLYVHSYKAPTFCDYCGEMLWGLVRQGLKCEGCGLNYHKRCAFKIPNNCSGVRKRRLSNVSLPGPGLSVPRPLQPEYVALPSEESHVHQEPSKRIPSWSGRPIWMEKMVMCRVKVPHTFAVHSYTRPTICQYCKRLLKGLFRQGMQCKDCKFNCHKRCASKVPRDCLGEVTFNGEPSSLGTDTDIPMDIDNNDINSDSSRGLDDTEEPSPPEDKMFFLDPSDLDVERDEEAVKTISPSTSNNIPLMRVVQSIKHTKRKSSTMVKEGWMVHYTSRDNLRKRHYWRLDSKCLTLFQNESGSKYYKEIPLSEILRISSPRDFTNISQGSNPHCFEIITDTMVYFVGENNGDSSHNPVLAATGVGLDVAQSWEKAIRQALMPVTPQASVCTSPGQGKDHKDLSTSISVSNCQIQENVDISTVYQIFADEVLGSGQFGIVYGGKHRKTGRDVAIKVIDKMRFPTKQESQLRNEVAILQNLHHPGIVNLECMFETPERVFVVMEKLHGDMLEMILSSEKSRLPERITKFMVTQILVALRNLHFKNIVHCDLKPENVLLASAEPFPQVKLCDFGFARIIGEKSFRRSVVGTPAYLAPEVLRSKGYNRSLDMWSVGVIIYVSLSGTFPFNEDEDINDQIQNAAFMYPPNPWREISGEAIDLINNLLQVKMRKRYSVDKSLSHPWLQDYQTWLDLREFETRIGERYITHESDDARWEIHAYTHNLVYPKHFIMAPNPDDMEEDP
The conditions noted are these: at 0.1 µM.

The target of assay [3] is T2, Serine/threonine-protein kinase D3 (Homo sapiens). The conditions noted are these: at 1 µM.
Assay [4] has as its target T3, cGMP-dependent protein kinase 1 (Homo sapiens) (UniProt Q13976).
T3 sequence (whole entry): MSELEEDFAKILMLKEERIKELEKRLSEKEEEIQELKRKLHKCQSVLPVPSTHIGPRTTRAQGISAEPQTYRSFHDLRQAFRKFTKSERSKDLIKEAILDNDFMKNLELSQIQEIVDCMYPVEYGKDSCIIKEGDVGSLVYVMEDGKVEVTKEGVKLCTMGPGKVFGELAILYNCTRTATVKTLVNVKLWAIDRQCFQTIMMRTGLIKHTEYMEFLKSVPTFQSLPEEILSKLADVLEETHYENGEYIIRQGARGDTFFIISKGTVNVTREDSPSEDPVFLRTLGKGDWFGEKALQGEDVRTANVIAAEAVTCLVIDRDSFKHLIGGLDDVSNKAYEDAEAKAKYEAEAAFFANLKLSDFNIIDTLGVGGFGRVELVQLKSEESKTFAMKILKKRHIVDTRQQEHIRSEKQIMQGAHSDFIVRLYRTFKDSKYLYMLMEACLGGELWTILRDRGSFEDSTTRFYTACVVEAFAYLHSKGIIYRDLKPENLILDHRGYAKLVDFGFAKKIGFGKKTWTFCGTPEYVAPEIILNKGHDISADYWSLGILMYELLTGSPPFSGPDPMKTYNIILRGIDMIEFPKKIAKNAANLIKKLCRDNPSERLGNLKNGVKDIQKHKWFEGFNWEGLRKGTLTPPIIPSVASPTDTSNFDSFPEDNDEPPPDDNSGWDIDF
Conditions: at 0.1 µM.

For assay [5], the target named is T3, cGMP-dependent protein kinase 1 (Homo sapiens). Conditions: at 1 µM.
In assay [6] the target is T4, cGMP-dependent protein kinase 2 (Homo sapiens) (UniProt Q13237).
T4 sequence (whole entry): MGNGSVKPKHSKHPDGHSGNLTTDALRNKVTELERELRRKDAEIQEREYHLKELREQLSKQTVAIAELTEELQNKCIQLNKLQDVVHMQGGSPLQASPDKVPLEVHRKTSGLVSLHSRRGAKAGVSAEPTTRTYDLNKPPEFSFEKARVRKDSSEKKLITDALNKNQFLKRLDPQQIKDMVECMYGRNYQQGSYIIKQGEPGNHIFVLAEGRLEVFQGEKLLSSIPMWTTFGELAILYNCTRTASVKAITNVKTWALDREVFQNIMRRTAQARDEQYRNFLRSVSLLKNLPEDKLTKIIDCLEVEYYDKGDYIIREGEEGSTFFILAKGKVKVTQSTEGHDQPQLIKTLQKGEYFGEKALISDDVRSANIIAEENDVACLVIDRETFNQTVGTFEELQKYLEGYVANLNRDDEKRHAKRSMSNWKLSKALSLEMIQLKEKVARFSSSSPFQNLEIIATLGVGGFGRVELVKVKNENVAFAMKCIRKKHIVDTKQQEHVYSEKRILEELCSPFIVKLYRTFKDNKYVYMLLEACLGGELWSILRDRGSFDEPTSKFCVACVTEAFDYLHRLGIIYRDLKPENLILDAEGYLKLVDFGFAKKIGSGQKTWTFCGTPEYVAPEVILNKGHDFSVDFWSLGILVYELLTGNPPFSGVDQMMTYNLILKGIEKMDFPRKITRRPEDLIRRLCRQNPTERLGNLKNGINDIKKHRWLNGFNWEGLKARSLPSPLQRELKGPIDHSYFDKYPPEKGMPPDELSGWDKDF
The conditions noted are these: at 0.1 µM.

In assay [7] the target is T4, cGMP-dependent protein kinase 2 (Homo sapiens). The conditions noted are these: at 1 µM.
Assay [8] has as its target T5, cAMP-dependent protein kinase catalytic subunit PRKX (Homo sapiens) (UniProt P51817).
T5 sequence (whole entry): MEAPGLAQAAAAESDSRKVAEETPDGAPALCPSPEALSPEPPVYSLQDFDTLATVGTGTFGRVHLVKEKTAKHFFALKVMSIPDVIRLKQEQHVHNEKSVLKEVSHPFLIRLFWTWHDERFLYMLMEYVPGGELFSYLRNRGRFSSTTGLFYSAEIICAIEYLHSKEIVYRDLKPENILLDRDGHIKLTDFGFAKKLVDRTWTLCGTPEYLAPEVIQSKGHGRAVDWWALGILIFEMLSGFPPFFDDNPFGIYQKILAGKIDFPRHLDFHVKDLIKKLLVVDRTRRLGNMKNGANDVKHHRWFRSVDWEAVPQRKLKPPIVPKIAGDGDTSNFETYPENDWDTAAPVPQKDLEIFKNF
Conditions: at 0.1 µM.

Assay [9] has as its target T5, cAMP-dependent protein kinase catalytic subunit PRKX (Homo sapiens). The conditions noted are these: at 1 µM.
Assay [10] addresses Rho-associated protein kinase 1 (Homo sapiens) (UniProt Q13464). The conditions noted are these: at 0.1 µM.

Rho-associated protein kinase 1 (Homo sapiens), sequence (Q13464 2-1354 limits assumed): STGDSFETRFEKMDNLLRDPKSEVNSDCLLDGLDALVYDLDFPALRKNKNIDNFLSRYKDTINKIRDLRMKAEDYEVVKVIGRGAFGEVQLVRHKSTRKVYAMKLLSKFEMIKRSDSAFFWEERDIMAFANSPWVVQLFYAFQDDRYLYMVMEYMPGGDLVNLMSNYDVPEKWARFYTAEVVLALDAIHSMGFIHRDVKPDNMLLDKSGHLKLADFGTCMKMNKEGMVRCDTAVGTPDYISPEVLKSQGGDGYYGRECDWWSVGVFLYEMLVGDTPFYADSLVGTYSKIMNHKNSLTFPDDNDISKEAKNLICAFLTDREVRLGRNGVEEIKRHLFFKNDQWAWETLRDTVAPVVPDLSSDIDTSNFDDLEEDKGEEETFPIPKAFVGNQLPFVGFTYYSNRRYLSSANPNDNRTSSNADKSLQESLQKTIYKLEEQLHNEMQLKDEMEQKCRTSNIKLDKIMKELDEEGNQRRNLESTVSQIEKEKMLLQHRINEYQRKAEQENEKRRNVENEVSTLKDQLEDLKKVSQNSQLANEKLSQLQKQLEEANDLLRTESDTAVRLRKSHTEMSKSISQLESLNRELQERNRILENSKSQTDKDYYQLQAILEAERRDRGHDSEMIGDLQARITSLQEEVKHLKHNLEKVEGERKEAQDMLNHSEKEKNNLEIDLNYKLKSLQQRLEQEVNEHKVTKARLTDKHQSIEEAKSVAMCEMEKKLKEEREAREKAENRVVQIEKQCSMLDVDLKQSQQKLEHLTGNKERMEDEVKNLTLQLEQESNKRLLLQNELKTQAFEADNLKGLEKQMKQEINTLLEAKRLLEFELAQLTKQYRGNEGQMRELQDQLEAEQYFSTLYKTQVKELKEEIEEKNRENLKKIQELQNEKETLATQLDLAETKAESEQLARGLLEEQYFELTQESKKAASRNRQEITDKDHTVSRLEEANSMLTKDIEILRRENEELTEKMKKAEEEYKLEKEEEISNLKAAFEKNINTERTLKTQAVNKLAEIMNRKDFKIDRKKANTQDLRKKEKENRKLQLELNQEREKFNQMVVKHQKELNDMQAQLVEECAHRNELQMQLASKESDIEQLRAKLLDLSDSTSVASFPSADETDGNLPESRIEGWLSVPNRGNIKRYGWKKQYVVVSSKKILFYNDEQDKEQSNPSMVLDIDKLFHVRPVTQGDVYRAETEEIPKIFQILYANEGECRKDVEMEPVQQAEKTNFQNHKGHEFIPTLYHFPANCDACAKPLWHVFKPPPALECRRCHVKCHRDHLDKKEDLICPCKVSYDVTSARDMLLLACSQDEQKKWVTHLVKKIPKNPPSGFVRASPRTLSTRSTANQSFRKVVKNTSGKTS

With `Cc1nc(-c2ccccc2)n2nc(NCCCN3CCOCC3)ncc12`, the inhibition in assay [1] was 2.01%; in [2], 1.88%; in assay [3], 2.23%; in [4], 1.36%; in assay [5], 3.22%; in assay [6], 1.49%. For the same compound, the inhibition is 3.07% in [7], 2.28% in assay [8], 1.01% in [9] and 0.46% in assay [10].

As to `c1ccc(Cc2nc3ccc(Nc4ncnc5ccccc45)cc3[nH]2)cc1`, the inhibition in assay [1] was found to be 4.57%; in [2], 3.17%; in [3], 5.52%; in [4], 1.14%; in assay [5] it was 4.46%; in assay [6], 1.61%. In addition, the inhibition in assay [7] amounted to 6.41%; in assay [8], 0.98%; in [9], 1.89%; in [10], 0.25%.

On to `Cc1cc(Cl)cc2c1NC(=O)C2=NNc1ccc(S(N)(=O)=O)cc1`, for which the inhibition in [1] amounted to 2.34%; in assay [2] it was 2.25%; in assay [3] it was 1.81%; in assay [4], 1.17%; in assay [5], 3.27%; in [6], 2.01%. Besides, the inhibition is 2% in assay [7], 1.43% in assay [8], 3.22% in [9] and 0.02% in assay [10].

Consider `Nc1ccc(C#Cc2cncnc2Nc2ccc(OCc3cccc(F)c3)c(Cl)c2)cc1`, for which the inhibition in assay [1] was 2.21%; in assay [2], 2.59%; in assay [3] it was 2.64%; in [4] it was 3.04%; in [5], 1.31%; in assay [6], 2.28%. Further, the inhibition in assay [7] worked out at 0.99%; in assay [8], 1.33%; in assay [9] it was 1.72%; in [10], 0.74%.

For the compound `C[C@@H](Oc1cc(-n2cnc3ccc(OC[C@@H](O)CO)cc32)sc1C(N)=O)c1ccccc1Cl`, the inhibition in assay [1] is 1.51%; in assay [2] it was -1.65%; in [3], 0.06%; in assay [4], -2.27%; in assay [5], -0.2%; in [6] it was -0.02%. The inhibition in [7] is -0.19%; in assay [8], -1.09%; in [9] it was -8.23%; in assay [10], 0.14%.

In the case of `CN(C)C(=O)O[C@@H]1CN[C@@H](C#Cc2cc3ncnc(Nc4ccc(OCc5cccc(F)c5)c(Cl)c4)c3s2)C1`, the inhibition in assay [1] is 5.06%; in [2] it was 1.06%; in assay [3], 4.35%; in assay [4], -0.86%; in assay [5] it was 1.64%; in [6], 0.46%. Further, the inhibition in assay [7] is 2.7%; in assay [8], -0.77%; in assay [9], -1.92%; in assay [10], -0.58%.

`CCn1c(-c2nonc2N)nc2ccc(F)cc21`: the inhibition in [1] was determined as 5.33%; in [2], 6.8%; in assay [3], 6.49%; in assay [4], 3.97%; in assay [5] it was 14.5%; in assay [6] it was 8.14%. The inhibition in [7] came out at 41.4%; in [8] it was 3.36%; in assay [9] it was 6.51%; in assay [10] it was 2.21%.

For `O=C(Nc1ccc(Oc2ccc3[nH]c(NC(=O)c4ccco4)nc3c2)cc1)Nc1cc(C(F)(F)F)ccc1F`, the inhibition was -1.48% in assay [1]; -3.15% in assay [2]; -1.16% in [3]; 1.18% in [4]; 4.28% in [5]; 1.74% in [6]. Further, the inhibition is 4.38% in assay [7], 4% in assay [8], 4.61% in assay [9] and 3.36% in assay [10].
